The source made the active and inactive calls. The calls were made as follows: active = hit-call score of the fitted dose curve at least 0.9, where 1 is the maximum; inactive = score below 0.9.

Read-out in the assay: Tissue plasminogen activator (tPA), PLAT (gene 5327)
Nature of the assay: BSK_BF4T_tPA: BioMAP Diversity Plus: BF4T Assay for Tissue plasminogen activator (tPA) Biomarker Activity (AID 2284272). Particulars: primary human bronchial epithelial cells with fibroblasts. As for the experimental part: BSK_BF4T is a cell-based, multiplexed-readout assay that uses bronchial epithelial cells and dermal fibroblasts, a human vascular primary cell, with measurements taken at 24 hours after chemical dosing in a microplate: 96-well plate.BSK_BF4T_tPA is an assay component measured in the BSK_BF4T assay. It measures tPA antibody related to regulation of gene expression using ELISA technology.Data from the assay component BSK_BF4T_tPA was analyzed at the endpoint, BSK_BF4T_tPA, in the positive analysis fitting direction relative to DMSO as the negative control and baseline of activity. Using a type of binding reporter, gain or loss-of-signal activity can be used to understand protein changes. To generalize the intended target to other relatable targets, this assay endpoint is annotated to the 'protease' intended target family, where the subfamily is 'serine protease'.
The levels of cell surface (or secreted, indicated by the prefix "s") biomarker endpoints were measured by ELISA. Overt cytotoxicity to cells in confluent adherent cultures (all systems other than the BT system) was assessed by measuring total protein levels using sulforhodamine B (SRB) staining in parallel cultures at the time of biomarker measurements, indicated as SRB endpoints. For proliferation assays for adherent cell types, individual cell types are cultured at sub-confluence and relative cell numbers quantified by SRB staining at time points optimized for each system (48 h: 3C and CASM3C systems; 72 h: BT and HDF3CGF systems; 96 h: SAg system). SRB was performed by staining cells with 0.1% SRB after fixation with 10% TCA and reading wells at 560 nm.Viability and proliferation of PBMC (T cells) was quantified by Alamar Blue reduction for the SAg and BT systems. For PBMC viability (referred to as PBMC Cytotoxicity within the assay endpoint names), cells were plated (75,000/well in a 96-well plate) and then chemical samples added for 1 h before addition of activators, SEB and TSST-1 (20 ng/mL final concentration each). Cells were incubated for 90 h. Then, Alamar Blue (20 uL/well) (Invitrogen, Cat DAL1100) was added for 6 h, and the plates were read with a fluorescence microplate reader at 546/580 nm (excitation/emission). For PBMC proliferation, cells were plated and activated as above but incubated for only 16 h prior to addition of Alamar Blue. Plates were read after 6 h.
With `O=S(=O)(O)CCC(F)(F)C(F)(F)C(F)(F)C(F)(F)C(F)(F)C(F)(F)F`, the result was inactive.

`FC(F)C(F)(F)COCC1CO1` (stereo not given): the result was inactive.

Consider `FC(F)=C(F)C(F)(F)C(F)(F)C(F)(F)C(F)(F)C(F)(F)C(F)(F)F`, for which the result was inactive.

Turning to `FC(F)(F)COC(OCC(F)(F)F)OCC(F)(F)F`, the outcome was inactive.

Take `FC(F)(F)C(F)(F)C(F)(F)C(F)(F)C(F)(F)C(F)(F)I`: the outcome was inactive.

For the molecule `NCC(F)(F)C(F)(F)C(F)(F)C(F)(F)F`, the result was inactive.

As to `OCCC(F)(F)C(F)(F)C(F)(F)C(F)(F)F`, the outcome was inactive.

Take `O=C(Cl)C(F)(F)C(F)(F)C(F)(F)C(=O)Cl`: the outcome was inactive.

With `OC(O)(C(F)C(O)(O)C(F)(F)F)C(F)(F)F`, the outcome was inactive.

Take `C[Si](C)(C)C(F)(F)C(F)(F)C(F)(F)F`: the result was inactive.

Values taken from PubChem BioAssay (EPA / NIEHS).
